Screens (PubChem BioAssay)
In the library only some 3.2% were active in any assay of this set; here they are far more common.
USP2a block: USP2a (human) protease inhibition; O75604; USP2 core, Ub-CHOP2 coupled fluorogenic reporter, 485/531; actives 0.01% (n = 330,000); Potency, µM (highest dose often 38.3 µM), usual class: inhibitors
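Cell-free coupled assay: 10nM USP2 core preincubated 30min RT with compound in Tris-HCl pH 8.0/CaCl2/CHAPS buffer, then 25nM Ub-CHOP2 and 25nM reporter substrate; fluorescence (Ex 485/Em 531) read after 60min RT, normalized to NEM inhibition, concentration-response curves fitted.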
GALK inh: galactokinase (human) inhibition; actives 0.007% (n = 270,000); Purified GALK, Kinase-Glo residual ATP luminescence; AID 1868; P51570; Potency, µM (titrated, usually from 57.5 µM), usual class: inhibitors
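The enzyme phosphorylates galactose (100 uM) using ATP (35 uM); inhibition is detected as higher residual ATP, quantified by bioluminescence after 1 h reaction at room temperature, pH 8.0.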
VDR inh: inhibitors of human vitamin D receptor. Potency, µM, hits mostly inhibitors. AID 504847. actives 0.93% (n = 400,000). VDR-SRC2-3 peptide fluorescence polarization, 2 h. P11473
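FP read-out; VDR + SRC2-3 coactivator peptide; 23 nl compound by pintool; 2 h RT incubation; reagents held at 4 deg C, protected from light.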
PLK1 PBD block: inhibitors of human PLK1 polo-box domain binding; P53350; Plk1 PBD binding of FITC phosphopeptide, fluorescence polarization; Potency, µM, actives largely listed as inhibitors; actives 2.8% (n = 360,000); further: series mostly up to about 57 µM; nearly all actives have a fitted effect of over 65% in size
Coupling enz: coupling enzyme interference in Giardia aldolase counter-screen; coupling enzyme system counterscreen, AmpLite Red fluorescence; activity change, negative = inhibition, % at 58.2 µM, hits read low; actives 0.67% (n = 290,000); AID 2472; in the data active means activity change below about -30%
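Fluorescence at 525 nm excitation and 598 nm emission measured inhibition of the coupled detection system without aldolase. Compounds (at 57.5 uM final) were preincubated 10 min at room temperature with coupling enzyme reagent before a 20 min substrate/AmpLite Red step.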
USP1 inh: blocks the human USP1/UAF1 deubiquitinase complex; actives 0.23% (n = 390,000); O94782; AID 743255; Potency, µM (doses to about 57.1 µM), hits mostly inhibitors; recombinant USP1/UAF1, Ub-Rhodamine cleavage fluorescence; further: nearly all actives have a fitted effect of over 60% in size
Target sequence (O94782 whole entry, looked up): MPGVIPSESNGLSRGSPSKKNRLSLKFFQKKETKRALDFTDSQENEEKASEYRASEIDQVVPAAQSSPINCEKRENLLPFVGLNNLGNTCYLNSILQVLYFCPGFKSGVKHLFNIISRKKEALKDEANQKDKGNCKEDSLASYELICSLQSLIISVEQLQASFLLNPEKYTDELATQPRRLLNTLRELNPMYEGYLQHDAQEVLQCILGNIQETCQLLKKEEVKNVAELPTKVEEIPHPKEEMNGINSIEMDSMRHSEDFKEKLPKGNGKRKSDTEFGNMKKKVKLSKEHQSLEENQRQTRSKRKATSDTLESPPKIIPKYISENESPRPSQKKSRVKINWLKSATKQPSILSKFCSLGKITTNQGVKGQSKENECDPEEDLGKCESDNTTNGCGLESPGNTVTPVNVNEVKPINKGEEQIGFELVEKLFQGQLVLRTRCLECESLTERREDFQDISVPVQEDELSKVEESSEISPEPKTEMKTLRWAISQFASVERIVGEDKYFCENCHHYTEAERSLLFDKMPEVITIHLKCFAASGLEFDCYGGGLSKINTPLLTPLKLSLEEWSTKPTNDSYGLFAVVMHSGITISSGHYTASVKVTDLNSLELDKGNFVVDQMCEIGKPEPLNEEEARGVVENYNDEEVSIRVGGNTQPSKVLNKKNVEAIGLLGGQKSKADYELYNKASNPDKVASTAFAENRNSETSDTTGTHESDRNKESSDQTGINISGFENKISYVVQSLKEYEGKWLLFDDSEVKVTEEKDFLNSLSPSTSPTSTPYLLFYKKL
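USP1/UAF1 complex (1 nM) preincubated 15 min at room temperature with compound, then Ub-Rho substrate (150 nM final) added. Kinetic fluorescence at 480/540 nm over 6 reads at 60 s intervals; 50 mM HEPES pH 7.8, 0.5 mM EDTA, 0.1 mg/ml BSA, 1 mM TCEP, 0.01% Tween-20.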
A number is an active result; . = inactive; ? = inconclusive; / = no result shown. Unless noted, the call rests on the fitted dose curve; in most records, active means well fitted curve in the direction sought with a large enough effect; inconclusive means small, poorly fitted or top-dose-only effect, or another doubt; inactive means no such curve, though single readings can be large; an effect the other way counts as inactive or inconclusive.

SMILES	USP2a block	GALK inh	VDR inh	PLK1 PBD block	Coupling enz	USP1 inh
C=CCOc1c(Br)cc(CNc2ccc(NC(=O)C(C)C)c(OC)c2)cc1OC	.	.	.	.	-45	.
COc1cccc(-n2c(COc3ccc(C)cc3)nnc2SCC(N)=O)c1	.	.	.	.	.	.
Cc1ccc(C2=NOC(=O)/C2=C\c2ccc(C)o2)cc1	.	.	?	0.75µM	.	.
Cc1cc(NC(=O)CSc2nnc(CNc3cccc(C(F)(F)F)c3)n2Cc2ccco2)no1	.	.	.	.	.	.
OCCNc1cnc2ccccc2n1	.	.	?	11.9µM	.	.
Cc1ccccc1CN1C2=NCCN2c2ccccc21	.	.	.	27µM	.	.
O=C(O)C(Cc1ccccc1)N1C(=O)/C(=C/c2ccccc2)SC1=S (stereo unspecified)	.	.	?	?	.	.
COC1=CC(=O)C(O)=C(CCCCCCC/C=C/CCCCCCCC2=C(O)C(=O)C=C(OC)C2=O)C1=O	/	/	45µM	19µM	/	?
Cc1ccccc1-c1nccc(Nc2ccc(F)cc2)n1	/	/	.	/	.	/
COc1cc(/C=C2\SC(N)=NC2=O)cc(Br)c1O	.	.	.	.	.	.
C=CCn1c(=O)c(CCC(=O)Nc2ccc(N3CCOCC3)cc2)nc2cc(C(F)(F)F)ccc21	.	.	.	21.2µM	/	.
Cc1cccc(N(C(=O)c2ccco2)C(C(=O)NC2CCCC2)c2cccnc2)c1C (stereo unspecified)	.	.	.	.	.	.
COc1ccc(CNC(=S)Nc2cccc(C)c2)cc1	.	.	.	.	.	.
CC(C)(C)c1ccc(C2=NC(=O)C(CC(=O)O)S2)cc1 (stereo unspecified)	.	.	25.1µM	26.7µM	.	.
O=C(c1ccc2c(c1)N(Cc1ccccc1)C(=O)c1ccccc1S2(=O)=O)N1CCCCCC1	/	/	.	/	/	.
CCN(CC)c1ccc(S(=O)(=O)N2CCOCC2)cc1NC(=O)CSC(=S)N1CCCC1	.	.	.	13µM	.	.
O=C1CCCc2c1cc(C(=O)NC1CCSC1=O)c(=O)n2-c1ccccc1 (stereo unspecified)	.	.	.	.	-38	.
CSc1nc2c(c(=O)[nH]1)C(c1ccc(Br)cc1)CC(=O)N2 (stereo unspecified)	.	.	.	.	.	.
COc1ccc(C2CC(C(F)(F)F)n3ncc(C(=O)Nc4cccc(O)c4)c3N2)cc1OC (stereo unspecified)	.	.	.	.	.	.
O=c1c2ccccc2sn1-c1nccs1	.	.	4µM	2.4µM	.	.
CCOc1ccc2c(c1)C(NC(C)=O)C(=O)N2CCN1CCOCC1 (stereo unspecified)	.	/	79µM	21µM	.	.
O=C(CNC(=O)c1ccco1)Nc1ccc(Cl)cc1	.	.	.	.	.	.
C=C[C@@H](c1ccccc1)[C@](C)(O)C(=O)O	/	/	/	.	/	/
COc1ccc(C2C(=O)N(C3CCCCC3)CC(=O)N2C2CCCC2)cc1 (stereo unspecified)	.	.	.	.	/	.
O=C(Nc1cccnc1)c1sc(Nc2ccccc2F)nc1-c1ccccc1	.	.	.	.	.	.
SMILES	USP2a block	GALK inh	VDR inh	PLK1 PBD block	Coupling enz	USP1 inh
CCOC(=O)C1Nc2ccc(C(=O)O)cc2C2C=CCC12 (stereo unspecified)	.	.	15.8µM	2.99µM	.	17.8µM
CN(/C=C1/C(=O)CNC1=O)CCO	.	.	?	16.8µM	.	.
CSc1nccc(Nc2ccccc2)c1C#N	.	.	.	.	.	.
Cc1ccc(NC(=S)/C(=C(\[O-])c2ccc(C)c([N+](=O)[O-])c2)[n+]2ccccc2)cc1C	.	.	/	/	.	/
[O-]/C(=C(\C(=S)Nc1cccc2ccccc12)[n+]1ccccc1)c1ccc2c(c1)OCCO2	.	.	.	?	-46	?
O=C(NNC(=O)c1ccc[nH]1)c1cc(Cl)cc(Cl)c1	.	.	.	.	/	.
O=c1c2ccccc2sn1-c1ccccc1F	/	/	/	3µM	/	.
CCOc1cc(S(=O)(=O)n2ccc(C)n2)ccc1Br	.	.	.	.	.	.
CCOC(=O)/C(C#N)=C/c1cccn1-c1ccc(Cl)cc1	.	.	.	.	.	.
COC(=O)C1=C(C)N=C2SC(C)C(=O)N2C1/C=C/c1ccccc1OC (stereo unspecified)	.	.	.	.	.	.
O=C(CCC(=O)Nc1ccccc1)NNS(=O)(=O)c1ccc(Cl)cc1	.	.	.	19µM	/	.
COc1ccc(NC(=O)c2ccccc2F)cc1Cl	.	.	.	.	.	.
CO/N=C(/C(=O)N[C@@H]1C(=O)N2C(C(=O)O)=C(CSc3cnns3)CS[C@H]12)c1csc(N)n1	/	/	35µM	/	/	/
CCN(CC)c1ccc(N=C2C=CC(=O)C=C2NC(C)=O)cc1	/	/	70.8µM	.	/	.
Cc1ccc(N(Cc2cc3cccc(C)c3[nH]c2=O)S(=O)(=O)c2ccccc2)c(C)c1	.	.	?	15µM	.	.
Cc1ccc(S(=O)(=O)N(Cc2cc3ccc(C)cc3[nH]c2=O)c2ccccc2)cc1	.	.	.	34µM	.	.
CN(C)Cc1c(O)ccc2ccccc12	.	.	.	?	.	.
Cc1cccc(C)c1NS(=O)(=O)c1ccc2c(c1)[C@H]1C=CC[C@H]1[C@@H](c1ccc(Cl)cc1)N2	/	/	.	/	/	.
O=c1cc(-c2ccccc2O)oc2ccc3ccccc3c12	/	/	/	/	.	/
CCCCN(CC)Cc1ccc(CNC(=O)Nc2ccc(OCC)cc2)o1	.	.	.	.	.	.
Fc1ccc(Nc2ccnc(-c3ccc4c(c3)OCO4)n2)cc1	/	/	40µM	/	.	/
COc1ccc(C)cc1-n1[nH]nnc1=S	.	.	.	.	.	.
Cc1cc2nc3c(=O)n(C4CCCCC4)c(=O)[nH]c3nc2cc1N	?	.	?	2.99µM	.	?
Cc1oncc1C(=S)Nc1ccccc1	.	.	.	27µM	.	.
COc1cccc(C(=O)NN/C(C)=C/C(=O)C(F)(F)C(F)(F)C(F)(F)F)c1	.	.	?	27µM	.	.
